A selection: hits, their analogues and other compounds. The true share with any hit is near 9.3%.
Vaccinia mCherry: qHTS for Stage-Specific Inhibitors of Vaccinia Orthopoxvirus: mCherry Reporter Primary qHTS | actives 0.63% (n = 310,000) | Vaccinia virus mCherry reporter infection, fluorescence | Potency, µM (titrated, usually from 36.5 µM), for the others: top-dose activity change, negative = inhibition, actives largely listed as inhibitors; calls by dose curve; tested in A549 cells; note: potency is the fitted concentration of half-maximal effect; nearly all actives have a fitted effect of over 35% in size
FMDV antiviral: High Throughput Screening for Foot and Mouth Disease Virus Antivirals. FMDV antiviral cell-based qHTS. Potency, µM (top dose mostly 57.9 µM), inactives show at the top dose activity change, negative = inhibition, hits mostly inhibitors. actives 1.2% (n = 410,000); calls by dose curve; tested in HEK293T cells; note: read-out not given here; potency is the fitted concentration of half-maximal effect; nearly all actives have a fitted effect of over 45% in size
Sm TGR block: qHTS Assay for the Inhibitors of Schistosoma Mansoni Peroxiredoxins; Schistosoma mansoni thioredoxin glutathione reductase (TGR), Q962Y6; purified TGR, DTNB reduction, TNB absorbance 405 nm; Potency, µM (doses to about 114 µM), inactives show at the highest dose activity change, negative = inhibition, most hits filed as inhibitors; actives 3% (n = 360,000); note: potency is the fitted concentration of half-maximal effect; nearly all actives have a fitted effect of over 60% in size
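First, TGR (20 nM dispensed) and NADPH were mixed with compound. Second, a 15 min room-temperature incubation followed. Third, further NADPH and then DTNB were added to start the reaction. Finally, TNB absorbance was monitored kinetically.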
HCMV inh: qHTS Assay for inhibitors of the human cytomegalovirus (HCMV); actives 4.5% (n = 410,000); HFF cells, HCMV-luciferase reporter, 72 h; hits give low values; activity change, negative = inhibition, % at 57.5 µM; in the data active = activity change below about -60%; inconclusive = no clear call, values can overlap the other calls; inactive = above about -39%
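Human foreskin fibroblasts infected with luciferase-reporter HCMV at MOI 1 PFU/cell, compounds at two doses. Luciferase measured 72 h post infection; normalized to buffer-only basal and Salinomycin (10uM) controls.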
Vaccinia Venus: qHTS for Stage-Specific Inhibitors of Vaccinia Orthopoxvirus: Venus Reporter Primary qHTS | Vaccinia virus Venus reporter expression, fluorescence | Potency, µM (series often up to 36.5 µM), inactives show at the highest dose activity change, negative = inhibition, usual class: inhibitors | actives 0.46% (n = 330,000); calls by dose curve; tested in A549 cells; note: potency is the fitted concentration of half-maximal effect; nearly all actives have a fitted effect of over 30% in size
HCV inhibitor: qHTS Assay for Inhibitors of Hepatitis C Virus (HCV); Huh7.5.1 HCVcc-Cre infection, luciferase reporter, 44 h; Potency, µM (doses to about 41.8 µM), inactives show at the top dose activity change, negative = inhibition, hits mostly inhibitors; actives 3.4% (n = 340,000); AID 651820, 2012; note: potency is the fitted concentration of half-maximal effect
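Infectious HCVcc-Cre (~0.5 moi) was added to cells just after compound, with cells seeded 4 h earlier at 1,000 per well. Luciferase activity after 44 h culture reported infection; substrate was incubated 15 min at room temperature before reading.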
The depositor's hits bear a star; i = inactive; ? = inconclusive; . = not tested or not shown; ! = not active in a repeat; [ ] = another dose, or the depositor's remark. Unless noted, calls come from the whole dose curve; as a rule, active = well fitted curve in the direction sought with a large enough effect; inconclusive = small, poorly fitted or top-dose-only effect, or another doubt; inactive = no such curve, though single readings can be large; an effect the other way counts as inactive or inconclusive. % is set by controls: 0 for no effect and ±100 for the full control effect.

SMILES | Vaccinia mCherry | FMDV antiviral | Sm TGR block | HCMV inh | Vaccinia Venus | HCV inhibitor
Cc1cc(C)c2oc(C(=O)Nc3ccc(S(=O)(=O)Nc4nccs4)cc3)cc(=O)c2c1 | . | 10% | 2% | -37 | . | -5%
CCN(CC)c1ccc(C=Nc2cccc(S(=O)(=O)N3CCOCC3)c2)c(O)c1 | -19% | 6% | . | 6 | -17% | -14%
C[C@H](CO)N1C[C@H](C)[C@@H](CN(C)Cc2ccc(C(=O)O)cc2)OCCCC[C@H](C)Oc2ccc(NC(=O)CCC(F)(F)F)cc2C1=O | . | . | . | 15 | . | .
O=C(c1ccc2c(=O)n(CCc3ccccc3)c(=O)[nH]c2c1)N1CCN(c2ccccc2)CC1 | -4% | -26% | 6% | . | -2% | -27%
CCOc1ccc(CCNC(=O)CCCn2nc(C)c3c(C)n(-c4ccccc4)nc3c2=O)cc1 | . | -15% | 0% | ? | . | ?
O=C(Nc1ccc(-c2csc(Nc3ccccc3)n2)cc1)c1cc([N+](=O)[O-])cc(C(F)(F)F)c1 | 16µM* | 25µM* | 4% | -74* | ? | ?
CCOC(=O)c1cc(C)n(-c2ccccc2)c1C | 0%[7.34 µM] | 44% | -17% | -77* | 1%[7.34 µM] | -11%
COc1ccc(CCNCc2ccc(OC)c(OC)c2OC)cc1 | i | . | -1% | -11 | -6% | -2%
O=C1CCN(Cc2ccccc2)S(=O)(=O)c2ccccc21 | -3% | -25% | 20µM* | -37 | -8% | -8%
CCN(CC(=O)Nc1cc(Cl)ccc1C)C(=O)COc1ccccc1F | i | -14% | -10% | -15 | -9% | -21%
CCCOc1ccc(N)cc1N | . | 0% | 1.8µM* | 0 | 1% | -8%
O=C(NCc1ccc(F)cc1)C1CCC(CNS(=O)(=O)c2ccccc2)CC1 (stereo not drawn) | . | -1% | 9% | -25 | . | 3%
O=S(=O)(c1ccc(NC(=S)NC23CC4CC(CC(C4)C2)C3)cc1)N1CCCCC1 | -25% | -28% | . | -90* | ? | .
CCOc1ccc2[nH]c3c(N4CCN(c5ccccn5)CC4)ncnc3c2c1 | . | ? | -9% | ? | . | 1µM*
O=C(Cn1cnc2cc([N+](=O)[O-])ccc2c1=O)NCCc1ccc(F)cc1 | i | -12% | 21% | -8 | -15% | 1%
Oc1ccc(C[C@H]2CN([C@@H](Cc3ccc(O)cc3)CN3CCC[C@@H]3CN3C(=S)NC[C@@H]3Cc3ccccc3)C(=S)N2CCc2ccccc2)cc1 | -30% | -6% | . | -15 | -28% | .
CCOC(=O)CSC1=NC(=O)/C(=C/c2ccc(Br)cc2)S1 | -2% | 25µM* | 3.2µM* | -29 | -13% | 6%
Cc1ccc2cccc(NC(=S)NC(=O)c3ccn(C)n3)c2n1 | -3% | -20% | -8% | 78 | -10% | 32µM*
CCOC(=O)c1c(-n2c(C)cc(/C=C3\C(=O)NC(=O)N(C)C3=O)c2C)sc2c1CCCC2 | . | -9% | -31% | -34 | . | 14µM*
CCNC(=O)COC(=O)c1cc(-c2ccco2)nc2ccccc12 | . | -2% | 16µM* | -12 | . | 11%
COc1ccc(N2C(=O)NC(=O)/C(=C/c3cccc(OC(=O)c4cccs4)c3)C2=O)cc1Cl | -14% | -17% | 14µM* | 23 | -5% | -8%
O=S(=O)(Nc1nc2ccccc2nc1OCC(F)(F)F)c1cccs1 | . | -14% | 1% | -33 | . | 9%
COC(=O)C1=C(c2ccc3ccccc3c2)C[C@@H]2CC[C@H]1N2C(=O)N1CCCC1 | ? | ? | -19% | . | ? | 10µM*
O=c1c2ccccc2sn1-c1cc(S(=O)(=O)N2CCOCC2)ccc1N1CCOCC1 | -10% | . | 25µM* | ? | -10% | ?
O=C(CSc1nc2c(c(=O)[nH]1)CN(Cc1ccc(F)cc1)CC2)Nc1ccc(F)cc1 | -1% | -29% | 3% | -36 | -2% | 14%
CCOc1ccc(NC(=O)C2CCN(S(=O)(=O)c3c(C)noc3/C=C/c3cccs3)CC2)cc1 | -8% | -23% | -9% | 3 | -16% | .

Assay outcomes from PubChem BioAssay.
